DT40 TDP1 CPT – DT40-hTDP1 cell growth loss with CPT. 420,000 compounds, 12% hits. Potency, µM (highest dose often 46.2 µM), inactives show at the highest dose activity change, negative = growth inhibition, most hits filed as inhibitors. chicken DT40 Tdp1-/-;hTDP1 cells + 20 nM CPT, ATP luminescence, 48 h. AID 686979; further: potency means the concentration at half of the fitted maximal effect; nearly all actives have a fitted effect of over 55% in size
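Chicken DT40 Tdp1-/- cells stably complemented with human TDP1 were seeded at 400 cells/well in medium containing 20 nM camptothecin, exposed to pin-transferred compounds, and grown at 37 °C for at least 48 hr. Viability was read as ATP luminescence.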
DT40 TDP1 no CPT – qHTS for Inhibitors of human tyrosyl-DNA phosphodiesterase 1 (TDP1): qHTS in cells in absence of CPT; 420,000 compounds, 15% hits; DT40 Tdp1-/- hTDP1 cells, no CPT, ATP luminescence, 48 h; Potency, µM (doses to about 46.2 µM), for inactives: at the top dose activity change, negative = growth inhibition, usual class: inhibitors; further: potency means the concentration at half of the fitted maximal effect; nearly all actives have a fitted effect of over 55% in size
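DT40 Tdp1-/-;hTDP1 cells, no CPT (DMSO vehicle only), 400 cells/well; compounds pin-transferred; ≥48 hr, 37 °C; CellTiter-Glo 30 min RT dark, luminescence read.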
IL1B secr inh – blocks inflammasome-driven IL-1 beta release. THP-1 LPS/ATP IL-1B secretion, AlphaLISA, 16 h; stronger effect = lower value. activity change, % at 57.5 µM. 360,000 compounds, 4.7% hits. AID 743279; in the data active means activity change below about -50%; inconclusive means mostly about -30% to -49%
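THP-1 cells pretreated 1 hr with compounds (up to 57.5 uM final), then stimulated with LPS (250 ng/mL final) plus ATP (1.25 mM final); secreted IL-1B measured by AlphaLISA after 16 hr, decreased signal indicating inhibition.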
HT1080 IDH1KD tx – toxicity to HT-1080 IDH1 knockdown cells (counter line) | HT-1080 IDH1 knockdown viability, ATP luminescence, 48 h | 360,000 compounds, 2% hits | Potency, µM (titrated, usually from 46.1 µM), inactives show at the top dose activity, negative = toxicity, actives largely listed as cytotoxic | AID 686971;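 further: potency means the concentration at half of the fitted maximal effect; 0% = DMSO wells and -100% = cell-free medium wells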
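Cytotoxicity counter-line: IDH1KD HT-1080, 48 h, CellTiter-Glo. Curves classed by r2, magnitude and activity.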
HT1080NT lethal – kills 2HG-producing HT-1080-NT fibrosarcoma cells | Potency, µM (doses to about 46.1 µM), for inactives: top-dose activity, negative = less viability, most hits filed as cytotoxic | HT-1080-NT fibrosarcoma viability, CellTiter-Glo ATP luminescence, 48 h | 360,000 compounds, 1.6% hits | AID 686970;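 further: NT is the 2HG producing partner of a matched IDH1 knockdown line; potency means the concentration at half of the fitted maximal effect; 0% = DMSO-treated cells and -100% = media-only wells without cells; nearly all actives have a fitted effect of over 55% in size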
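Viability by CellTiter-Glo luminescence after 48 h compound exposure at 37C of HT-1080-NT cells (750/well, RPMI, 5% FBS). % activity scaled between DMSO wells and medium-only wells, then curve-fitted and categorized by curve class.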
Numbers without * were called inactive; ? = inconclusive; . = not tested or not shown; [ ] = remark or other dose. Compounds with a hit are over-represented: about 19% of the library has one in this group of screens. Unless noted, the call rests on the fitted dose curve; in most records, active means well fitted curve in the direction sought with a large enough effect; inconclusive means small, poorly fitted or top-dose-only effect, or another doubt; inactive means no such curve, though single readings can be large; an effect the other way counts as inactive or inconclusive. Unless noted, on the % scale 0 is the no-effect control and ±100 the full control effect.

SMILES | DT40 TDP1 CPT | DT40 TDP1 no CPT | IL1B secr inh | HT1080 IDH1KD tx | HT1080NT lethal
CCOC(=O)c1c(C)oc2c1C(=O)c1ccccc1C2=O | 4.61µM* | 4.11µM* | 60.4 | 4.7% | 2.0%
Cc1c2ccccc2nc2c(F)c(NCCO)c(F)c(F)c12 | ? | ? | -86.6* | -3.8% | -6.5%
COC(=O)c1ccc(COc2cccn3c(N(C)C(=O)CCC4CCCC4)c(C)nc23)cc1 | 18.4µM* | 20.6µM* | 15.8 | ? | ?
Cc1onc(-c2ccccc2Cl)c1C(=O)N1CCCCC1C (centres undefined) | ? | -24.1% | -16.8 | 10.0% | 10.7%
Cc1c(CN2CCc3c([nH]c4ccccc34)C2C2CCCCC2)cnn1C (centres undefined) | -3.0% | 16.4µM* | -7.0 | -14.5% | -3.1%
O=C(Nc1ccc(C(F)(F)F)cc1)c1ccccc1 | -6.8% | -13.7% | -2.2 | 7.5% | 49.1%
O=C(Nc1cnn(Cc2ccc(Cl)cc2)c1)c1ccc([N+](=O)[O-])cc1 | ? | ? | ? | -21.5% | -9.9%
CC(C)CC(=O)N1CCN(Cc2ccc(Br)cc2)CC1 | ? | ? | 2.9 | 3.8% | 3.9%
CCCCCCCC(=O)NNC(=O)CC(=O)Nc1ccccc1C(=O)O | -10.3% | -0.8% | 20.1 | 0.0% | 1.6%
CCc1ccc(OC2=NS(=O)(=O)c3ccccc32)cc1 | -1.8% | -3.5% | 35.7 | 1.4% | 8.0%
NS(=O)(=O)c1ccc(NC(=O)c2ccc3c(c2)CCN3S(=O)(=O)c2ccccc2)cc1 | 23.1µM* | 10.3µM* | -4.1 | ? | -27.7%
O=C(Nc1ccc2oc(-c3ccc(Cl)cc3)nc2c1)c1ccc2ccccc2c1 | 1.9% | -16.0% | . | . | .
COc1ccccc1C(c1nnnn1Cc1ccco1)N1CCN(c2cccc(C)c2C)CC1 (centres undefined) | 18.4µM* | 16.4µM* | ? | ? | -23.7%
CN(C)c1ccc(NC(=O)c2cn(-c3ccccc3)nc2-c2cccs2)cc1 | 2.9% | ? | ? | -5.3% | 0.4%
CC(C)=CNNC(=O)c1ccc(O)cc1 | 1.6% | 4.0% | . | . | .
CC1CCN(S(=O)(=O)c2cn(CC(=O)N3CCN(c4cccc(C(F)(F)F)c4)CC3)cn2)CC1 | 14.6µM* | ? | 0.4 | -21.5% | -0.5%
Cc1c(C(=O)NN2CCOCC2)nn(-c2ccc(Cl)cc2Cl)c1-c1ccc(I)cc1 | -3.8% | 0.9% | . | . | .
CCCCc1ccc(N=N/C(C(=O)Nc2cc(OC)c(NC(C)=O)cc2OC)=C(/C)O)cc1 | ? | -42.0% | 22.8 | -5.8% | -2.2%
CCN(CC)c1ccc2cc(C=O)c(=O)oc2c1 | 29.1µM* | 18.4µM* | -19.2 | -10.2% | 1.4%
COC(=O)[C@@H](Cc1c[nH]c2ccccc12)NC(=O)CCC(=O)c1ccc(Br)cc1 | -7.7% | 0.7% | 0.0 | 2.2% | 0.4%
Cc1cccc(C(=O)NNC(=O)c2ccco2)c1 | -1.4% | 1.0% | -12.8 | -0.3% | 3.6%
COc1ccc(-c2nc(C#N)c(NCc3ccco3)o2)cc1 | ? | 16.4µM* | -26.7 | 4.4% | 0.1%
COC(=O)c1c(-c2ccc(Br)cc2)csc1NC(=O)Cc1ccc(OC)c(OC)c1 | ? | 10.3µM* | -6.3 | -17.2% | -10.2%
CCc1ccccc1-n1nnc(-c2ccccc2)n1 | -1.4% | 0.7% | 0.0 | 7.1% | 1.5%
COc1cccc(-c2nc(N3CCCC3)c3ccccc3n2)c1O | 18.4µM* | 11.6µM* | 15.9 | 5.3% | 9.3%

Screening results from PubChem BioAssay.
